According to PMC4336329 (PLoS ONE, 2015):
The campaign covered roughly 310,000 compounds. About 2,200 (0.71%) showed an effect of 50% or more. The effect is printed as a negative number. Only a selection was taken, and strong results are over-represented in it overall.

What follows are compounds tested against human ether-à-go-go-related gene (hERG) potassium channel (human, UniProt Q12809) (assay: primary screen, population patch clamp on CHO cells stably expressing hERG; higher = less effect of the substance).
Sequence of human ether-à-go-go-related gene (hERG) potassium channel (Q12809 whole entry, looked up): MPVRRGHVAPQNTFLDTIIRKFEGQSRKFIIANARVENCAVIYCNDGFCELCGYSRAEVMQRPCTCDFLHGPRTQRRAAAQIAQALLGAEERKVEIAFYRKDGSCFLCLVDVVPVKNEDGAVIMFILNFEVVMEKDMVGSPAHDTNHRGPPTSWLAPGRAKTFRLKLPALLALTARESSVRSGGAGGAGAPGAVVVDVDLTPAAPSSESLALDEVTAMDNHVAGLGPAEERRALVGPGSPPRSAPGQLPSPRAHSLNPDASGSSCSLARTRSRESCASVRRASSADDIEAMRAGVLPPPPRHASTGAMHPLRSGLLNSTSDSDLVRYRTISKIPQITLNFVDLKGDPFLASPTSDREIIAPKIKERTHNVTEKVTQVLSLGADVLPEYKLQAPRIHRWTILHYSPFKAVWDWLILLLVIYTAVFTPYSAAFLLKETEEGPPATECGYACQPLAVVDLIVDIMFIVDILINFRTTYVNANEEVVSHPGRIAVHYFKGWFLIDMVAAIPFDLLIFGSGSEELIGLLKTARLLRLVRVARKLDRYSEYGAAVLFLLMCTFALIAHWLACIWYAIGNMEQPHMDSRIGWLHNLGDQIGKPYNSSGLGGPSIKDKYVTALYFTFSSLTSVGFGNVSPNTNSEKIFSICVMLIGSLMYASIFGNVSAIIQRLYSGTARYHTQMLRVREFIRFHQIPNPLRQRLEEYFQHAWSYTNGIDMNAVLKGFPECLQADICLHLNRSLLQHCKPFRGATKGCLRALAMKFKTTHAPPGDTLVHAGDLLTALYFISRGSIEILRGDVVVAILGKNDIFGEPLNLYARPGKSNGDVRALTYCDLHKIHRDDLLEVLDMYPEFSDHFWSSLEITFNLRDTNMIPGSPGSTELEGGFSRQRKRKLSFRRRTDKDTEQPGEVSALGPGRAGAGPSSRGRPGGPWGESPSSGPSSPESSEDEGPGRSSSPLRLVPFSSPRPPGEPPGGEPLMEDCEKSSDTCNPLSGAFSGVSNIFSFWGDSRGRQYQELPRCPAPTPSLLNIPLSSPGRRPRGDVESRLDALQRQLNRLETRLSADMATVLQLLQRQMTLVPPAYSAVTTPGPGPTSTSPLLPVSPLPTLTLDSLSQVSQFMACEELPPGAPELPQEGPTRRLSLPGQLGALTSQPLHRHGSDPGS

Row | SMILES | hERG current change (%, negative = inhibition) at 1uM
1 | O=C(Nc1ccccc1)C1CCCN1/C=C/C(=O)C(F)(F)F (centres unmarked) | 2.92%
2 | CCC(=O)N1CCN(c2nc(-c3ccc(Cl)cc3)cs2)CC1 | 9.84%
3 | CCC(C)(C)NC(=O)C(c1ccco1)N(C(=O)Cn1nnc2ccccc21)c1ccc2c(c1)OCO2 (centres unmarked) | 13.9%
4 | CN(C)C1=NC[C@H](Cc2ccccc2)N1CCCCc1ccccc1 | -42.2%
5 | Cc1cc(N2CCN(c3ccccc3)CC2)n2cc(-c3ccccc3)nc2n1 | -16.4%
6 | Cc1cc(=O)[nH]c(/N=C(\N)Nc2ccc(SC(F)F)cc2)n1 | 1.96%
7 | COc1ccc(CC(=O)Nc2ccc(OC(C)=O)cc2C(=O)O)cc1 | -3.47%
8 | Cc1cc(C)n2nc(SCc3ccc(C#N)cc3)nc2n1 | 6.64%
9 | COc1cc(OC)cc(C(=O)NCC(=O)Nc2ccc(C)c(Cl)c2)c1 | 12.6%
10 | Cc1ccc(C(=O)C2CCN(CC(=O)N3CCN(c4ccc(F)cc4)CC3)CC2)cc1 | -66.5%
11 | CC(C)CCn1nnnc1C(c1ccccc1)N1CCN(C)CC1 (centres unmarked) | 9.6%
12 | Cc1ccc(C2=CC(=O)C[C@H](c3ccc(Cl)cc3)C2)cc1 | 10.4%
13 | COc1ccc(C[C@H]2CN3C(=NC[C@H]3C)N2CCNC(=O)c2ccc(C)c(Br)c2)cc1 | -70.9%
14 | COc1cc(C(=O)O)c2c(c1C)OC(=O)c1c(C)cc(O)c(C=O)c1O2 | 22.5%
15 | O=C(NC1CC2CCCC(C1)N2Cc1ccc(F)cc1)c1ccc(F)cc1 (centres unmarked) | -38.3%
16 | CC1CCCC(N2CCN(C(=O)c3ccc([N+](=O)[O-])cc3)CC2)C1.O=C(O)C(=O)O (centres unmarked) | -67.3%
17 | Cc1ccc(C)c(OCCC(=O)NNC(=O)c2ccccc2)c1 | 10.8%
18 | FCCCOc1ccc(/C=N/OCc2ccc(Cl)cc2Cl)cc1 | 9.53%
19 | O=C(O)c1cccc(N=NN2CCCCCC2)c1 | 8.11%
20 | COc1ccc(CC2(CO)CCN(Cc3cccnc3)CC2)cc1 | 1.4%
21 | CCCCSc1nnc(-c2ccc(NC(=O)CCc3ccccc3)cc2)n1C | 19.5%
22 | CCN(CC)CCN(Cc1cc2ccc(C)cc2[nH]c1=O)C(=O)Nc1ccc(Cl)cc1 | -78.4%
23 | Cc1c(C(=O)N(CCc2ccccc2)Cc2ccccc2)cccc1[N+](=O)[O-] | 12.7%
24 | CCOC(=O)C1(CCOc2ccccc2)CCN(Cc2cc(OC)c3c(c2)OCO3)CC1 | -7.24%

Row | SMILES | hERG current change (%, negative = inhibition) at 1uM
25 | O=C(Nc1ccnn1C1CCN(Cc2ccc(O)c(Cl)c2)CC1)C1CCCC1 | -6.39%
26 | COc1ccc(-c2[nH]ncc2CN2CCC(OCc3ccccn3)CC2)c(F)c1 | 2.13%
27 | O=S(=O)(NC1CCCCCCC1)c1ccc(F)cc1 | 12.2%
28 | COc1ccc(Cl)cc1CSc1n[nH]c(C)n1 | 16.6%
29 | CCOc1ccccc1Nc1nc(N)nc(CN2CCCCC2C)n1 (centres unmarked) | -9.01%
30 | O=C1CC2(CCN(C(=O)c3cccc(Br)c3)CC2)Oc2ccccc21 | -56%
31 | CCOc1ccc(NC(=S)NCCCN2CCN(c3ccc(OC)cc3)CC2)cc1 | -29.3%
32 | Cc1sc2nc(C(C)C)nc(SCC(=O)N3CCN(C(=O)c4ccco4)CC3)c2c1C | -41.5%
33 | COc1ccc(CNC(=O)c2ccccc2C(=O)O)cc1 | 0.458%
34 | Cc1ccc(C(=O)N/C(=C/c2ccc(F)cc2)C(=O)NCc2ccncc2)cc1 | -78.4%
35 | O=C(c1ccc2c(c1)OCO2)C1CCCN(Cc2cn[nH]c2-c2ccccc2)C1 (centres unmarked) | -67.3%
36 | COc1ccc(CCNC(=O)c2ccc3c(=O)n(Cc4ccco4)c(=S)[nH]c3c2)cc1OC | 13.6%
37 | C=CCn1c(=N)c(C(=O)NCCCOC)cc2c(=O)n3cc(C)ccc3nc21 | -41.9%
38 | CCn1c(SCC(=O)N/N=C/c2c[nH]c3ccccc23)nnc1-c1ccc(C)cc1 | 9.39%
39 | O=C(NCCCc1ccccc1)C1CCC(=O)N(CCc2ccc(Cl)cc2)C1 (centres unmarked) | -62.2%
40 | CCCCCCCN1C(Nc2ccccc2)=NC[C@@H]1Cc1ccccc1 | -79.6%
41 | CCOc1ccc(C(C)=O)cc1CN1C(=O)NC2(CCCCCC2)C1=O | 13.5%
42 | COc1ccc(CNn2c(-c3cccc(C)c3)nc3ccccc3c2=O)cc1OC | -54.8%
43 | CCOC(=O)CSc1cn2c(n1)CCC2 | 14.5%
44 | Fc1ccc(N2CCN(C3=Nc4cccc5cccc3c45)CC2)cc1 | -69.4%
45 | Cc1ccc(Nc2nc(N)nc(CN3CCN(Cc4ccc5c(c4)OCO5)CC3)n2)c(C)c1 | -70.5%
46 | CC(C)Cc1ccc(C(C)C(N)=NCCc2ccccc2)cc1.Cl (centres unmarked) | -16%
47 | CC1(c2nnc(-c3cccc(Cl)c3)o2)CC(c2cccc([N+](=O)[O-])c2)=NO1 (centres unmarked) | 16.3%
48 | COC(=O)C1=C(c2ccc(F)cc2OCc2ccccc2)C[C@@H]2CC[C@H]1N2C(=O)NCc1ccc(Cl)cc1 | 14.6%

Row | SMILES | hERG current change (%, negative = inhibition) at 1uM
49 | O=C(Cc1cccs1)Nc1nnc(SCc2cccc3ccccc23)s1 | -3.03%
50 | N#CNC(N)=Nc1cccc(Cl)c1 | 16.4%
51 | COc1cccc(-c2cccc(NC(=O)C3CCN(Cc4cccc(C)n4)CC3)c2)c1 | -46.7%
52 | CCOCCN1CCN(c2nnc3n2-c2ccc(Cl)cc2C(c2ccccc2Cl)=NC3)CC1.O=CO | -57.6%
53 | CCOC(=O)C1(Cc2ccccc2)CCN(CC2CC=CCC2)CC1 (centres unmarked) | -5.83%
54 | O=C1C=C(c2ccc(-c3ccccc3)cc2)C[C@@H](c2ccc(Cl)cc2)C1 | 15.9%
55 | CCOc1ccc(Nc2nc(Cc3nnc(SCC(=O)NC4CCCCC4)n3C)cs2)cc1 | -7.35%
56 | Cc1cccc(NC(=O)CN2CCN(C(=O)c3cncn3-c3ccc(F)cc3)CC2)c1C | -22.2%
57 | c1ccc(CSc2nncn2-c2ccccn2)cc1 | 7.05%
58 | CCOc1ccc(-c2nc(CN3CCCC(C(=O)N4CCOCC4)C3)c(C)o2)cc1 (centres unmarked) | -5.79%
59 | Cc1nn(C)c(=O)c(N)c1-c1cc(-c2ccc(Cl)c(Cl)c2)n[nH]1 | 12.9%
60 | COc1ccc(Nc2nc(N)nc(CN3CCOCC3)n2)cc1 | 1.93%
61 | CCCc1nc(NC(C)=O)c(C#N)c(-c2ccco2)c1CC | 0.0807%
62 | Cc1cccc(C)c1NC(=S)NCc1ccncc1 | 16%
63 | CCOC(=O)/C(C#N)=N/Nc1ccccc1C#N | 11.2%
64 | O=C(c1nn(Cc2ccccc2)c(=O)c2ccccc12)N1CCN(C/C=C/c2ccccc2)CC1 | -38.3%
65 | N=c1c(C(=O)NCc2ccco2)cc2c(=O)n3ccccc3nc2n1Cc1ccccc1 | -81.6%
66 | O=C(NCc1ccccc1)/C(=C\c1ccc([N+](=O)[O-])cc1)NC(=O)c1ccco1 | -19.6%
67 | COC(=O)c1cc(S(=O)(=O)Nc2ccc(C)c(F)c2)c[nH]1 | -3.6%
68 | Cc1ccc2[nH]c3c(=O)n(CCN4CCNCC4)cnc3c2c1 | 18.5%
69 | O=C(CSc1cccc2cccc(Cl)c12)NC1=NCCS1 | 2.37%
70 | COc1ccccc1CN1[C@@H](CC(=O)O)c2cc(F)ccc2S1(=O)=O | 13.9%
71 | COC(=O)c1sc(S(=O)(=O)NC(C)C(=O)O)c(C(=O)OC)c1C (centres unmarked) | -4.83%
72 | N=c1c2c(-c3ccccc3)c(-c3ccccc3)n(Cc3ccco3)c2ncn1Cc1ccccc1 | -4.13%

Row | SMILES | hERG current change (%, negative = inhibition) at 1uM
73 | CNC(=O)c1ccccc1NC(=O)C1CC(=O)N(c2ccc(OC)cc2)C1 (centres unmarked) | 9.77%
74 | Cc1cccn2c(=O)c3cc(C(=O)NC4CCCCC4)c(=N)n(CCN4CCOCC4)c3nc12 | -51.7%
75 | COc1ccc2c(c1)Sc1ccccc1N2CCN(C)C.O=C(O)C(=O)O | 2.44%
76 | CN(C(=O)CSc1nc2ccc(Br)cc2c(=O)n1Cc1ccco1)C1CCS(=O)(=O)C1 (centres unmarked) | -83.1%
77 | Cc1ccsc1C(=O)C1CCCN(Cc2cnc(N)nc2)C1 (centres unmarked) | 4.23%
78 | O=C1c2ccccc2C(=O)N1CCSc1nnc(-c2ccco2)n1Cc1ccccc1 | -51.1%
79 | CSc1n[nH]c(NC2=CC(=O)CCC2)n1 | 15%
80 | COc1ccc(C[C@@H]2CN3C(=NC[C@@H]3C)N2C[C@H](C)NC(=O)c2ccc(C)c(Br)c2)cc1 | -56.4%
81 | CCOc1ccc(NC(=O)CCN2CCN(c3ccccc3)CC2)cc1 | 3.48%
82 | CCCCOc1ccc(C2=CSC3=NCCN23)cc1[N+](=O)[O-] | -52.1%
83 | O=C(N/C(=C\c1ccc(Br)cc1)C(=O)N1CCOCC1)c1ccc([N+](=O)[O-])cc1 | -81.6%
84 | C=CCn1c(SCC(=O)N(CC)C2CCS(=O)(=O)C2)nc2sc3c(c2c1=O)CCC3 (centres unmarked) | -37.5%
85 | Cc1cc2c(=O)n(Cc3ccco3)c(SCC(=O)N3CCCc4ccccc43)nc2s1 | 0.209%
86 | COc1ccc(OCCC(=O)c2ccc(OC)cc2)cc1 | 4.68%
87 | CN(C)[C@@H]1CCC[C@H]1OC(=O)C(c1ccccc1)c1ccccc1 | -40.2%
88 | C=CCn1c(C2CC2)n[nH]c1=S | 1.66%
89 | COc1ccc(Cn2c(=N)c(C(=O)NC3CCCCC3)cc3c(=O)n4ccccc4nc32)cc1 | -5.89%
90 | CCCCN(C)C(=O)C1CCN(Cc2ccc(OCc3ccccc3)cc2)CC1.O=C(O)C(=O)O | -55.7%
91 | O=C(NCC1CCCO1)C(c1ccco1)N(Cc1ccc(F)cc1)C(=O)CN1C(=O)c2ccccc2S1(=O)=O (centres unmarked) | 8.75%
92 | COc1ccccc1C(=O)Nc1ccnn1C1CCN(Cc2cnc(N(C)C)s2)CC1 | -24.7%
93 | O=C1CC2(CCN(C(=O)c3ccccc3F)CC2)Oc2ccccc21 | -47.9%
94 | CCC(CC)C(=O)c1c[nH]c(C(=O)NCc2ccncc2)c1 | 10%
95 | Cc1ccc(SC[C@H](Cc2ccccc2)N2CCN(CCc3ccccc3)CCC2=O)cc1 | 8.27%
